RmlCD inh mix: RmlC and RmlD coupled enzyme inhibitors, primary screen, biochemical, 384-well, compound mixtures, retest; 110,000 compounds, 0.39% hits; RmlC/RmlD coupled enzyme inhibition, 384-well mixture HTS; inhibition, % at 5.5 µM; in the data active = inhibition above about 30%, passing the limit was not always enough
YopH PTP inh: YopH tyrosine phosphatase inhibitors, primary screen, biochemical, fluorescence Ex485/Em525; 140,000 compounds, 0.16% hits; YopH tyrosine phosphatase [Yersinia enterocolitica]; inhibition, % (no concentration beside the values); in the data active = inhibition above about 50%
* marks the source's active call; other numbers are inactive results; nt = no result shown; + = active, no number. The list is not random: actives were taken first. Their share in the collection is about 0.41%.

SMILES | RmlCD inh mix | YopH PTP inh
CC(C)NC(=O)NC(=O)COc1ccc(Br)cc1Br | nt | -34
Cc1c(C(=O)NCCCN2CCOCC2)oc2c1C1(CCC2)SCCS1 | nt | -30
O=C(Cc1ccccc1)N[C@@H](Cc1ccc(O)cc1)C(=O)O | 13 | nt
Cc1[nH]c2ccccc2c1N=Nc1ccccc1C(=O)O | nt | -13
S=C1NC[C@H](c2ccccc2)N1CC1CCCCC1 | -8 | nt
CC1(c2nnc(-c3cccc(Cl)c3)o2)CC(c2ccccc2)=NO1 (stereo unspecified) | -11 | nt
C=C1CC2C(=O)N(Cc3cc(OC)ccc3OC)C(C(=O)OCC)(C(=O)OCC)C1N2C(=O)OC(C)(C)C (stereo unspecified) | -48 | nt
Cc1ccc2c(c1)SC1=NC(c3ccccc3)(C(F)(F)F)NC(=O)N12 (stereo unspecified) | nt | -23
NC(=O)C1=C[C@@H](c2ccc(Br)cc2)C[C@@H](OCCCCO)O1 | -23 | nt
COc1ccc(-c2nc(C#N)c(N3CCOCC3)o2)cc1OC | 26 | -22
CC1(C)CC(=O)C2=C(C1)N(c1cccc(O)c1)C1=C(C2)C(=O)CC(C)(C)C1 | 39* | -49
CCn1c(C)nc2cc(C(=O)N/N=C/c3ccc(O)cc3)ccc21 | nt | -28
CCOC(=O)Nc1nnc(CCc2ccccc2)s1 | 5 | -31
CCC1=C(OC(=O)N(CC)CC)N2C(=O)OC(=NCC(=O)OC)[C@]2(Cc2ccccc2)[C@H]2C1=CC[C@H]1C(=O)N(c3ccccc3)C(=O)[C@H]12 | -1 | nt
CCOC(=O)N1CCN(c2cc(NCCC(=O)O)c3c4c(onc24)-c2ccccc2C3=O)CC1 | nt | 87*
O=C(Cn1c(=O)c(=O)n(Cc2ccccc2)c2ccc(Cl)cc21)Nc1cccc(F)c1 | nt | -18
CCOC(=O)N1C=CC=C[C@@H]2[C@@H](N3C(=O)c4ccccc4C3=O)C(=O)N21 | nt | -7
Cc1ccc2oc(=O)c3cnn(CC(=O)Nc4cc(-c5cccc(F)c5)no4)c3c2c1 | 7 | 7
CC(C)CCNC(=O)c1cc(-c2ccco2)nc2ccccc12 | 69 | 4
O=C(CN1C(=O)C2CC=CCC2C1=O)Nc1nnc(SCc2ccc(Cl)cc2)s1 (stereo unspecified) | 7 | 76*
COc1ccc(Oc2c(C)oc3c(CN(C)C)c(O)ccc3c2=O)cc1 | 23 | -3
O=C1C(=O)c2c(C(=O)c3ccccc3)coc2-c2ccccc21 | -3 | 75*
CC(=O)C(C(C)=O)C1(O)C(=O)c2ccccc2C1=O | nt | 98*
CC(C)CCNC(=O)CNC(=S)N(Cc1ccccc1)Cc1cccnc1 | nt | 1
O=C(NCCN1CCCCC1)c1ccc(=O)oc1 | 48* | -8
SMILES | RmlCD inh mix | YopH PTP inh
O=C(/C=C/c1ccc([N+](=O)[O-])cc1)OCC(=O)N1c2ccccc2Sc2ccccc21 | nt | 53*
CCCCn1c(N)c(NCCC(C)C)c(=O)[nH]c1=O | nt | 52*
O=C1N[C@@H](Cc2ccccc2)C(=O)N2[C@@H]1C[C@@]1(Br)c3ccccc3N(S(=O)(=O)c3ccccc3)[C@@H]21 | -61 | nt
O=C1c2ccccc2S(=O)(=O)c2cc(C(=O)N3CCC(N4CCCC4)CC3)ccc21 | -12 | nt
N#Cc1c(Cl)nc(SCc2ccccc2)nc1-c1ccccc1 | -4 | -38
COC(=O)c1ccc(OC)cc1OCC(=O)N1CCN(c2ccc(F)cc2)CC1 | -13 | -24
CN1C(=O)N(C)C(=O)C2(Sc3ccccc3C2=O)C1=O | + | -17
O=C(O)CCSc1nnc(SCC(=O)NCC(F)(F)F)s1 | nt | -40
C=CC1CN(C(=O)OCC(Cl)(Cl)Cl)C2CC3c4ccc(OC)cc4NC3C3CC1C2CO3 (stereo unspecified) | -6 | nt
CC(=C/C(=O)O)/C=C/c1ccc([N+](=O)[O-])cc1 | nt | -12
COC(=O)c1ccc(Cl)c(NC(=O)CN2CCN(Cc3ccccc3)CC2)c1 | 12 | 64*
COc1ccc2oc(=O)cc(C)c2c1 | nt | -39
O=C(C1COc2ccccc2O1)N1CCc2ccccc2C1 (stereo unspecified) | -15 | -4
N#Cc1c(N)sc(=S)c2c1CCN(Cc1ccccc1)C2 | 119* | nt
C=C1CCN([C@H](C(=O)NCc2ccc(Cl)cc2)C(C)C)S(=O)(=O)c2ccccc21 | 2 | nt
O=c1cc(-c2ccccc2)c2ccc(O)c(CN3CCCCC3)c2o1 | 4 | -22
Cc1ccc(C)c(C(=O)COC(=O)c2cc([N+](=O)[O-])ccc2NCCO)c1 | nt | -4
COc1ccccc1N1CCN(CC(=O)Nc2sccc2C#N)CC1 | nt | -10
COc1ccc(-c2c(C#N)c(N)nc3c2CCCCCC3)cc1OC | nt | -25
CCc1nc(SCc2ccc(F)cc2)[nH]c(=O)c1C#N | 2 | -19
CCCc1[nH]nc2c1C(c1ccccc1OCC)C(C#N)=C(N)O2 (stereo unspecified) | -17 | -45
[O-]/[N+](=C\c1ccc(F)cc1)c1ccccc1 | -13 | 59*
O=C(NCCCN1CCN(CCCNC(=O)c2cc([N+](=O)[O-])ccc2Cl)CC1)c1cc([N+](=O)[O-])ccc1Cl | nt | -11
O=C1NCCCC2c3cc(O)c4ccccc4c3OC12N1CCCCC1 (stereo unspecified) | 8 | 75*
O=C(NCCN1CCOCC1)c1cc2c(=O)n3ccccc3nc2n1Cc1ccccc1 | 86* | -27
SMILES | RmlCD inh mix | YopH PTP inh
COc1cc(C)c(NC(=S)Nc2ccc(Cl)c(Cl)c2)cc1OC | nt | -5
CCCCc1cc(=O)oc2c(CN(C)C)c(O)c(Cl)cc12 | 70* | -56
NC(=O)[C@@H]1CC2(CC(c3cccc(NC(=O)[C@@H]4CCC(=O)N4)c3)=NO2)CN1C(=O)Cc1ccc([N+](=O)[O-])cc1 (stereo partly specified) | 5 | nt
COc1ccc(C(=O)NCC2CCCO2)cc1 (stereo unspecified) | nt | -4
COc1ccc(-c2ccc3oc(-c4ccc(OC)cc4)c(C#CCCO)c3c2)cc1 | -182 | nt
Cc1cc(C(=O)NCCCn2ccnc2)cs1 | -11 | -1
O=C(NCNC(=O)c1ccccc1)c1ccccc1 | 7 | -2
Cc1ccc2nc3c(cc(C(=O)NCCCn4ccnc4)n3C)c(=O)n2c1 | 62* | -57
CCC(=O)Oc1ccc2c(C)c(Cl)c(=O)oc2c1 | + | -32
CCN(CC(=O)N1CCCCCC1)S(=O)(=O)c1ccc(Cl)cc1 | -1 | 13
Cc1ccc(N2C(=O)[C@@H]3[C@H](C2=O)C2c4ccccc4C=CN2[C@@H]3C(=O)c2ccco2)c(C)c1 (stereo partly specified) | -8 | 95*
COc1ccc(CCNC(=O)CN2C(=O)c3ccccc3S2(=O)=O)cc1OC | -10 | -2
COc1ccc(OC)c(-c2c3cc(O)c(=O)cc-3oc3cc(O)c(O)cc23)c1 | nt | 55*
C=Cc1c(C)c2cc3[nH]c(cc4nc(cc5nc(cc1[nH]2)C(C)=C5CCC(=O)O)C(CCC(=O)O)=C4C)c(C)c3C=C | 43* | nt
Nc1cnc(Br)cc1Br | nt | -26
Cc1cc(C)c2nc(NC(=O)[C@@H](NC(=O)c3cccc(S(=O)(=O)N4CCOCC4)c3)C(C)C)sc2c1 | nt | 4
N#Cc1ccccc1Cn1cc(C#N)c2ccccc21 | -9 | 51*
N#C[C@H]1C2OC2c2ccccc2N1C(=O)c1ccccc1 (stereo partly specified) | 4 | nt
CN1CCc2cc3c(c4c2[C@H]1[C@H](O)c1ccccc1-4)OCO3 | -9 | 101*
COC(=O)c1cccc(NC(=O)CN2CCN(Cc3ccccc3)CC2)c1 | 4 | -14
S=c1[nH]nc(-c2ccccc2)n1/N=C/C=C/c1ccco1 | nt | 51*

Assay outcomes as filed in PubChem BioAssay.
